# In PubChem BioAssay (Tox21):
# Records with an inconclusive call do not appear. Where a call stands in place of a potency, no number is given. The source made the active and inactive calls. Calls come from the whole dose curve; as a rule, active = well fitted curve in the direction sought with a large enough effect in the signal ratio in the repeat runs (not every such curve was filed as active); inconclusive = weak or mixed curves, or a change in a side signal; inactive = no such curve, though single readings can be large or run the other way; the % refers to the signal ratio.
# Experiment: qHTS assay to identify small molecule agonists of the NFkB signaling pathway (AID 1159509)
# Conditions: NFkB-bla ME-180 cells, beta-lactamase FRET ratio, 5 h; series mostly up to 61 µM
# Excerpt: National Center for Advancing Translational Sciences [NCATS]
# NIH Chemical Genomics Center [NCGC]
# U.S. Environmental Protection Agency [EPA]
# National Institutes of Environmental Health Sciences [NIEHS]
# National Toxicology Program [NTP]
# U.S. Food and Drug Administration [FDA]
# Transcription factors and their stimulated target gene expression play pivotal roles across many cellular processes including responses to environmental stimuli. Proper regulation of associated pathways is critical to maintain cell health and function. Constitutive activation of transcription factor pathways has been implicated in tumors as it may block cellular functions such as apoptosis and lead to invasion and metastasis. One important transcription factor that stimulates gene expression in response to cytokines, UV radiation, and other stimuli is nuclear factor-kappa B (NFkB). To measure activation of the NFkB pathway, the CellSensor NFkB-bla ME-180 cell line (Life Technologies, Carlsbad, CA) that stably expresses beta-lactamase reporter gene under the regulation of a NF-kB response element was used. This assay allows measurement of the NFkB pathway activity induced by compounds in a ME-180 cell line. This system quantitates NF-kB activity using a FRET-based assay system where beta-lactamase expression disrupts FRET, allowing for fluorescent measurement of activity. This cell line has been used to screen the Tox21 10K compound library and to identify compounds that induce the NFkB pathway activity.
# Tox21 Assay Protocol Summary:
# NFkB-bla ME-180 cells were dispensed at 2,000 cells/6 uL of assay medium per well into black wall/clear-bottom 1536-well plates using a Multidrop Combi (ThermoFisher Scientific, Waltham, MA) dispenser. After the assay plates were incubated at 37 C and 5% CO2 for an overnight, 23 nL of compounds dissolved in DMSO, positive controls or DMSO only was transferred to the assay plate by a Pintool station (Kalypsys, San Diego, CA). The assay plates were incubated at 37 C and 5% CO2 for 5 hr. One uL of LiveBLAzer B/G FRET substrate (Life Technologies) was added using a Flying Reagent Dispenser (Aurora Discovery, San Diego, CA) and the plates were incubated at room temperature for 1.5 hr. Fluorescence intensity (405 nm excitation, 460 nm and 530 nm emissions) was measured using an Envision plate reader (PerkinElmer, Shelton, CT).
row,SMILES,Potency
1,O=C1c2ccccc2C(=O)C1c1nc2ccccc2c(Br)c1O,inactive
2,COc1ncnc(NS(=O)(=O)c2ccc(N)cc2)c1OC,inactive
3,CC(C)C(O)(c1ccc(OC(F)(F)F)cc1)c1cncnc1 (stereo not given),inactive
4,CN1CCCC(n2nc(Cc3ccc(Cl)cc3)c3ccccc3c2=O)CC1 (stereo not given),inactive
5,O=C(Nc1cccc2c(=O)cc(-c3nn[nH]n3)oc12)c1ccc(OCCCCc2ccccc2)cc1,inactive
6,Nc1cccc2c1CN(C1CCC(=O)NC1=O)C2=O (stereo not given),inactive
7,O=c1cc(-c2ccccc2)oc2ccc3ccccc3c12,inactive
8,CN1C(=O)c2ccccc2C1=O,inactive
9,CC(C)Nc1cccnc1N1CCN(C(=O)c2cc3cc(NS(C)(=O)=O)ccc3[nH]2)CC1,inactive
10,CCCCCCCCN,inactive
11,O=[N+]([O-])c1cc(C2CCCCC2)c(O)c([N+](=O)[O-])c1,inactive
12,CCOc1cccc(-n2cc(C(=O)N3CCN(c4cc(C(=O)O)c5ccccc5c4)CC3)nc2-c2ccc(C)cc2)c1,inactive
13,COC(=O)CCS,inactive
14,COc1cc(C(=O)NCCCCCC(=O)O)cc(OC)c1OC,inactive
15,Cc1ccc(CO)cc1,inactive
16,CCOc1ccccc1O[C@H](c1ccccc1)[C@H]1CNCCO1,inactive
17,CCCC(=O)C(=O)O,inactive
18,C[C@@H](O[C@H]1OCCN(Cc2n[nH]c(=O)[nH]2)[C@H]1c1ccc(F)cc1)c1cc(C(F)(F)F)cc(C(F)(F)F)c1,inactive
19,c1ccc2c(c1)CCc1ccccc1N2,inactive
20,Cc1cc(=O)c2c(O)c3c(O)cc(=O)c4c3c3c(cc(O)c1c23)C(C)(C)C=4O,inactive

row,SMILES,Potency
1,COc1ccc(OC(=O)N(CC(=O)O)Cc2ccc(OCCc3nc(-c4ccccc4)oc3C)cc2)cc1,inactive
2,CN1C(=O)OC(C)(C)C1=O,inactive
3,CC1(C)O[C@@H]2C[C@H]3[C@@H]4C[C@H](F)C5=CC(=O)C=C[C@]5(C)[C@H]4[C@@H](O)C[C@]3(C)[C@]2(C(=O)CO)O1,inactive
4,CCCCN(CCCC)C(C(N)=O)c1ccc(OC)cc1 (stereo not given),inactive
5,C(=C\c1ccccc1)/c1ccccc1,inactive
6,CCCCCCCCC(CCCCCC)C(=O)O (stereo not given),inactive
7,CC1=Nc2ccc3ccccc3c2C1(C)C,inactive
8,Oc1cccc(Nc2ccccc2)c1,inactive
9,O=C(CCCN1CC=C(n2c(=O)[nH]c3ccccc32)CC1)c1ccc(F)cc1,inactive
10,NCCNCCO,inactive
11,CN1CCCN=C1COC(=O)C(O)(c1ccccc1)C1CCCCC1 (stereo not given),inactive
12,O=c1cc(-c2ccccc2)oc2cc(O)cc(O)c12,inactive
13,C[C@@H](CN(C)C)CN1c2ccccc2Sc2ccccc21,inactive
14,CCOC(=O)c1ccccc1C(=C1C=C(Br)C(=O)C(Br)=C1)c1cc(Br)c(O)c(Br)c1,inactive
15,CN1C(C(=O)Nc2ccccn2)=C(O)c2sccc2S1(=O)=O,inactive
16,CCOC(=O)c1ccc(I)cc1,inactive
17,CCC1CO1 (stereo not given),inactive
18,O=c1[nH]c2ccc(Cl)cc2o1,inactive
19,Oc1c(I)cc(I)c2cccnc12,inactive
20,CN1C(=O)N(c2ccccc2Br)Cc2cnc(Nc3ccc4c(c3)OCC(CO)O4)nc21 (stereo not given),inactive
